Bioassay records: PubChem BioAssay, ICCB-Longwood Screening Facility, Harvard Medical School
Choline anaer gr: choline-fed anaerobic bacterial growth inhibition; Gram-negative bacterium anaerobic choline minimal medium, absorbance growth; active compounds read low; calls only; actives 0.2% (n = 55,000); AID 1963822; call rule not given here
* = called active by the depositor; i = inactive; + = active, no number. The full list was thinned out, with hits kept by preference.

SMILES	Choline anaer gr
CCC(=O)N1N=C2C3CCN(CC3)[C@@H]2[C@@H]1c1cc(OC)ccc1OC	i
Clc1ccc(C(OCCN2CCCCC2)c2ccccc2)cc1 (centres undefined)	i
Cc1cc(N2C(=O)[C@@H]3CCCN3[C@H]2c2ccccc2C)no1	i
CCN1CCN(c2nccn(CC)c2=O)CC1	i
CC(=O)[C@H]1CC[C@H]2[C@@H]3CCC4C[C@](C)(O)CC[C@]4(C)[C@H]3CC[C@]12C (some centres undefined)	i
CNC1(c2nnnn2-c2ccccc2)CCCCC1	i
O=C1C[C@@H]2OCC=C3CN4CC[C@]56c7ccccc7N1[C@H]5[C@H]2[C@H]3C[C@H]46	+
CCC(=O)N1N=C2C3CCN(CC3)[C@@H]2[C@@H]1c1ccc(OC)cc1	i
CCCCCCCCCCCCCCCCOC[C@H](COP(=O)([O-])OCC[N+](C)(C)C)OC(C)=O	i
O=[N+]([O-])C=Cc1ccc2c(c1)OCO2	+
